# Reference: PubChem BioAssay (Tox21)
# Records with an inconclusive call do not appear. Calls of active or inactive are those of the source. Calls follow the shape of the dose curve; as a rule, active = well fitted activation curve with a large enough effect in the repeat runs; inconclusive = weak or mixed curves; inactive = no such curve, though single readings can be large or run the other way.
# Target: Aryl hydrocarbon receptor (Homo sapiens) (UniProt P35869)
# Assay: qHTS assay to identify small molecule that activate the aryl hydrocarbon receptor (AhR) signaling pathway (AID 743085); also: nearly all actives have a fitted effect of over 15% in size;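 as to activation: HG2L7.5c1 human HepG2 liver cells with stably integrated DRE-driven firefly reporter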
# Conditions: HepG2 AhR-luc (HG2L7.5c1), luciferase, 24 h; series mostly up to 70.3 µM; activation: at the top concentration
# Excerpt: U.S. Tox21 Program National Center for Advancing Translational Sciences [NCATS] NIH Chemical Genomics Center [NCGC] U.S. Environmental Protection Agency [EPA] National Institutes of Environmental Health Sciences [NIEHS] National Toxicology Program [NTP] U.S. Food and Drug Administration [FDA] Tox21 Assay overview: The Aryl hydrocarbon Receptor (AhR), a member of the family of basic helix-loop-helix transcription factors, is crucial to adaptive responses to environmental changes. AhR mediates cellular responses to environmental pollutants such as aromatic hydrocarbons through induction of phase I and II enzymes but also interacts with other nuclear receptor signaling pathways. A cell based HepG2-AhR-luc assay (HG2L7.5c1 cell line, developed by Dr. Michael S. Denison, University of California at Davis, was used to assess the activation of AhR. HepG2 (human hepatocellular carcinoma) cells were stably transfected with an Ah receptor-responsive firefly luciferase reporter gene plasmid containing 20 dioxin responsive elements and luciferase reporter gene. Increased luciferase activity can be used to identify the compounds that induce AhR activation.
# Tox21 Assay Protocol Summary: 4000 cells in 5 uL/well were dispensed into white wall/solid bottom 1536-well plates using a Multidrop Combi (Thermo Fisher Scientific Inc., Waltham, MA) dispenser. After the assay plates were incubated at 37C for 5 h, 23 nL of compound or DMSO vehicle was transferred to the assay plates by a pintool station (Kalypsys, San Diego, CA). The plates were incubated at 37C for 24 hr. After 1 ul/well of CellTiter-Fluor reagent (Promega, Madison, WI) was added into the assay plates using a Flying Reagent Dispenser (FRD) (Aurora Discovery, CA), the assay plates were incubated at 37C for 30 min. The fluorescence intensity in the plates was measured using a ViewLux plate reader (PerkinElmer, Shelton, CT), followed by the addition of 4 uL of ONE-Glo Luciferase Assay reagent (Promega) using an FRD (Aurora Discovery). After the assay plates were incubated at room temperature for 30 min, luminescence intensity was measured using a ViewLux plate reader (Perkin Elmer).
# % is scaled to controls: 0 for no effect and ±100 for the full control effect; potency is read from the fitted curve at half-maximal effect.
# Sequence of Aryl hydrocarbon receptor (Homo sapiens) (P35869 whole entry, looked up): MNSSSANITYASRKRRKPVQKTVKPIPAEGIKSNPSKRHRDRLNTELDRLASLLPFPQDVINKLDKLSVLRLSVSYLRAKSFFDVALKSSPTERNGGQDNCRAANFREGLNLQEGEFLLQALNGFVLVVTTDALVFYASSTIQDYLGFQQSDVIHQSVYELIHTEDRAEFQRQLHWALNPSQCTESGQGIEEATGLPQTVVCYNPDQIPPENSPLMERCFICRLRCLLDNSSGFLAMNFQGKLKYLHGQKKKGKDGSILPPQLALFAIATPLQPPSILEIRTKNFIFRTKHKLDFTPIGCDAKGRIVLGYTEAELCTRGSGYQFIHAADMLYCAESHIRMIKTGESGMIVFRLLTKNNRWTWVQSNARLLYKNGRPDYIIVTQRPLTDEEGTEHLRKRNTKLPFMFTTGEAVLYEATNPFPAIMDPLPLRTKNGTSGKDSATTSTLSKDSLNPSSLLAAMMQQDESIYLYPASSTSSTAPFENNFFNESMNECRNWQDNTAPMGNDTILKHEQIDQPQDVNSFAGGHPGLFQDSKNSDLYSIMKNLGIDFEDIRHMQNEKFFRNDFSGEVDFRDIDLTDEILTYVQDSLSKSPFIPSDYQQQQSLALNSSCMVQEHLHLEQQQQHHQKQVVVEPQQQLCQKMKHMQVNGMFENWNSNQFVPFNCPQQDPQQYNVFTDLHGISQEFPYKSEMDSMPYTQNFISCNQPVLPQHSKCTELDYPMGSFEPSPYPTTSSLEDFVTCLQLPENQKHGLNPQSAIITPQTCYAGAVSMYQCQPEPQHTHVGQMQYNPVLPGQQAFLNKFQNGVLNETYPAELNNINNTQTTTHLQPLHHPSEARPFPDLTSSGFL
SMILES,activation,Potency
NC(=O)Cn1c(=O)cc(CCN2CCN(c3nccc4sccc34)CC2)c2ccc(F)cc21,-0.255% (inactive),
Cc1nc2ccccc2s1,0.387% [at 95 µM] (inactive),
O=C(CCCN1CCN(c2ccc(F)cc2)CC1)NC1c2ccccc2CSc2ccccc21 (stereo not given),7.44% (inactive),
CC(N)CN (stereo not given),0.501% [at 95 µM] (inactive),
NC(=O)Nc1ccc(Cl)cc1,-0.632% (inactive),
Cc1nccn1-c1ccc(Sc2cccc(C3(C(N)=O)CCOCC3)c2)cc1,-4.45% (inactive),
CCCC1C(CC)=CC(CC)=CN1c1ccccc1 (stereo not given),3.16% (inactive),
C=CCOC(=O)/C=C\C(=O)OCC=C,1.42% [at 95 µM] (inactive),
Cc1cc2nc3ccc(=[N+](C)C)cc-3sc2cc1N,,4220 nM (active)
O=[N+]([O-])c1cccc(S(=O)(=O)NCCNS(=O)(=O)c2cccc([N+](=O)[O-])c2)c1,2.02% (inactive),
CNCCCC1c2ccccc2C=Cc2ccccc21,-1.58% [at 32.5 µM] (inactive),
CCOC(=O)[C@@H](C)Oc1ccc(Oc2nc3ccc(Cl)cc3o2)cc1,3.8% (inactive),
C(=C\c1ccccc1)/CN1CCN(C(c2ccccc2)c2ccccc2)CC1,-0.0694% [at 32.5 µM] (inactive),
CO[Si](C)(OC)OC,-0.119% (inactive),
CC(C)CCCCCOC(=O)CCCCC(=O)OCCCCCC(C)C,-0.224% (inactive),
NCC1CCCC(CN)C1 (stereo not given),-0.477% (inactive),
COc1cc2c(cc1OC)-c1cc(=Nc3c(C)cc(C)cc3C)n(C)c(=O)n1CC2,,1330 nM (active)
COCCOC(=O)C1=C(C)NC(C)=C(C(=O)OC/C=C/c2ccccc2)C1c1cccc([N+](=O)[O-])c1 (stereo not given),,944 nM (active)
Cc1ccnc2ccccc12,4.37% (inactive),
CCC(C(=O)OCCOCCN(CC)CC)c1ccccc1 (stereo not given),1.92% (inactive),

SMILES,activation,Potency
CC(C)OCC1CO1 (stereo not given),-0.0268% (inactive),
O=C(O)C(Cc1cc(I)c(O)c(I)c1)c1ccccc1 (stereo not given),0.0909% (inactive),
O=C(O)c1ccc(CO)o1,0.799% [at 95 µM] (inactive),
O=C(Nc1ccc([N+](=O)[O-])cc1)Nc1ccc([N+](=O)[O-])cc1,0.518% (inactive),
CC(=O)[C@H]1CC[C@H]2[C@@H]3C[C@H](C)C4=CC(=O)CC[C@]4(C)[C@H]3[C@@H](O)C[C@]12C,4.23% [at 32.5 µM] (inactive),
CC(C)CCCC(=O)O,0.649% (inactive),
CN1CCN(c2c(F)cc3c(=O)c(C(=O)O)cn4c3c2OCN4C)CC1,-0.596% (inactive),
CCCCCCCCCCCCCCCCBr,-0.435% [at 32.5 µM] (inactive),
CC[C@H](NC(=O)c1cc(F)ccc1NS(=O)(=O)c1cccc2cccnc12)c1ccccc1,6.05% (inactive),
CO[C@H]1O[C@H](CO)[C@@H](O)[C@H](O)[C@H]1O,-2.14% (inactive),
O=C(O)c1cccnc1C(=O)O,-1.07% (inactive),
Cc1ccc(S)cc1,-0.919% (inactive),
CC(=O)Nc1ccc(N)cc1,-1.11% [at 95 µM] (inactive),
Cc1cc(O)c(C(C)C)cc1Cl,,inactive
CCCCCCCCCCCC[N+](C)(C)CC(=O)[O-],-1.27% (inactive),
O=C(Nc1ccccc1)Nc1ccccc1,,30800 nM (active)
CC(CCO)CCc1ccccc1 (stereo not given),-0.343% (inactive),
CCc1c2c(nc3ccc(OC(=O)N4CCC(N5CCCCC5)CC4)cc13)-c1cc3c(c(=O)n1C2)COC(=O)[C@]3(O)CC,0.0284% (inactive),
CCN(Cc1cccc(S(=O)(=O)O)c1)c1ccc(C(=C2C=CC(=[N+](CC)Cc3cccc(S(=O)(=O)[O-])c3)C=C2)c2ccccc2)cc1,-1.27% (inactive),
CCC(C)(O)CCC=C(C)C (stereo not given),0.948% (inactive),
